USP30 block – blocks human USP30 ubiquitin-rhodamine cleavage; Q70CQ3; purified USP30, Ub-rhodamine cleavage fluorescence; inhibition, % at 25 µM; 47,000 tested, 5.3% active; AID 1645860
USP28 inh – inhibitors of human USP28 deubiquitinase | Q96RU2 | purified USP28, Ub-rhodamine cleavage fluorescence, 30 min | inhibition, % at 25 µM | 47,000 tested, 3% active
Target sequence (Q96RU2 whole entry, looked up): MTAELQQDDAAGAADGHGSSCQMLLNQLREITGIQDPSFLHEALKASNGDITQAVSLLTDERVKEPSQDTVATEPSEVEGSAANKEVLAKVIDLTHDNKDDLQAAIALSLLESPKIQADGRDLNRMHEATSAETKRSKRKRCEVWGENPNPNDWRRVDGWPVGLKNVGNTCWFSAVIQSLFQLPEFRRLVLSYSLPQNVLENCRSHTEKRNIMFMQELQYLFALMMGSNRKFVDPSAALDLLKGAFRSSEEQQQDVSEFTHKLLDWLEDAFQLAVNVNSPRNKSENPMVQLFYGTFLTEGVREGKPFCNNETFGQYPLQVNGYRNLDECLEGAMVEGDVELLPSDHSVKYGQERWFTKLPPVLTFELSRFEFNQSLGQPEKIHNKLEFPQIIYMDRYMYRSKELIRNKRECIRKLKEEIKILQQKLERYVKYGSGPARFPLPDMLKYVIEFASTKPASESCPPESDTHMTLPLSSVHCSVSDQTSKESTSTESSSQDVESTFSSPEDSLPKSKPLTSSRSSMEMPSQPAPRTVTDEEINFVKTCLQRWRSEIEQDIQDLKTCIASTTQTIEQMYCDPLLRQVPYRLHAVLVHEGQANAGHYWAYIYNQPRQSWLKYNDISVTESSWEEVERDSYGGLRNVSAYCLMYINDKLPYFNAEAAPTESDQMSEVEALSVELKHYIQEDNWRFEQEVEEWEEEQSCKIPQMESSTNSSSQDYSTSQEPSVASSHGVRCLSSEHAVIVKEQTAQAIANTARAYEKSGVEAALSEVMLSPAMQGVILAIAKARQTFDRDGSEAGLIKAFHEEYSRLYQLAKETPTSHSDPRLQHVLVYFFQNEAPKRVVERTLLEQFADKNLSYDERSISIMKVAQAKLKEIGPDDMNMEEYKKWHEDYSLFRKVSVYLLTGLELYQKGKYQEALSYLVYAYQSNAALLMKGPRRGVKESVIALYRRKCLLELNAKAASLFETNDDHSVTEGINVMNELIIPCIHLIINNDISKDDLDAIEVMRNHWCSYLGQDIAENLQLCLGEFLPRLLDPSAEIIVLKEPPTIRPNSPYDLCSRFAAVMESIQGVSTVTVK
USP10 inh – human USP10 deubiquitinase inhibition; Q14694; purified USP10, Ub-rhodamine fluorescence, 60 min; inhibition, % at 20 µM; 47,000 tested, 1.1% active; AID 1645856
USP17 block – human USP17-like deubiquitinase inhibition; AID 1645855; purified USP17, Ub-rhodamine cleavage fluorescence, 3 h; inhibition, % at 50 µM; A8MUK1; 47,000 tested, 6.5% active
USP8 block – inhibitors of human USP8 deubiquitinase | P40818 | purified USP8, Ub-rhodamine cleavage fluorescence, 30 min | inhibition, % at 20 µM | 47,000 tested, 4.2% active
An asterisk follows results filed as active; i = inactive; nt = not tested or not shown. Hits are enriched below; roughly 14% of the tested compounds scored in any of these assays. Cut-off read from the data, not from the text of the source: active = inhibition above about 30%; inactive = the rest.

SMILES | USP30 block | USP28 inh | USP10 inh | USP17 block | USP8 block
O=C(NC1CCCC1)c1cc(N2CCCC2)n2nccc2n1 | i | -163 | -7 | -166 | -238
COc1cccc(C(=O)Nc2cccc(N3CCCC3=O)c2)c1OC | 6 | -6 | 0 | 0 | 4
CCn1c(CCNC(=O)c2ccccc2)nc2ccccc21 | nt | nt | -2 | 4 | -4
CC(NC(=O)c1ccc(Oc2ccccc2)cc1)c1ccc(Cl)c(Cl)c1 (centres undefined) | 13 | 1 | 10 | 0 | 5
CCOc1ccc(NC(=O)Cn2c(=O)c(OCC)nc3cccnc32)cc1 | -164 | -82 | -1 | -56 | -26
C/C=C/C(O)C(C)(C)C1C\C=C/C=C\C=C\C(O)Cc2nc(co2)C(=O)OC(C(C)(C)C(O)/C=C/C)C/C=C\C2OC2/C=C/C=C\c2nc(co2)C(=O)O1 (centres undefined) | -216 | -30 | -10 | -23 | -162
CC(C)(C)C(=O)C1C2C(=O)N(c3ccc4c(c3)OCO4)C(=O)C2C2c3ccccc3C=CN12 (centres undefined) | -17 | 64* | 21 | 69* | 53*
Cc1nc2nc(SCc3nc4ccccc4n3C)[nH]c2cc1Br | -178 | -26 | -3 | 53* | -15
Cc1ccc(-n2nnc(C(=O)NC3CCCC3)c2N)cc1 | 19 | 6 | 0 | 5 | 21
CC(C)Cn1c(=O)c2ccccc2n2c(CCC(=O)NCC3CCCO3)nnc12 (centres undefined) | 35* | 3 | 3 | 10 | 11
COC(C)(C)C(=O)N1CCCC(c2ccc(-c3ccc(N)nc3)cn2)C1 (centres undefined) | -21 | -13 | -4 | -8 | -38
C=C1CCC2[C@](C)(CCC[C@]2(C)C(=O)OC)[C@H]1CCc1ccoc1CNC(C)C (some centres undefined) | 24 | 24 | -3 | 18 | 11
Cc1ccc(-c2nc(NC(=O)COc3ccc(Cl)cc3)no2)cc1 | -2 | 89* | 65* | 93* | 93*
Cc1c(-c2ccc(C#N)cc2)oc2ccc(Br)cc2c1=O | -4 | 0 | 3 | 70* | 5
CC1(C)Cc2c(sc3nc(SCC(=O)Nc4ccccc4)nc(N)c23)CO1 | -180 | 31* | -2 | 16 | -10
Cc1cc(C(=O)Nc2ccc3nc(N4CCN(c5ncccn5)CC4)cc(C)c3c2)ccc1[N+](=O)[O-] | 25 | 1 | 3 | 73* | 3
COC(=O)c1cc2c(ccn2-c2ccc(F)cc2)n1CC(=O)NC1CCCCC1 | 14 | 6 | 16 | 9 | 34*
N[C@@H]1CC[C@H](O)[C@@H](N2CCc3ccccc3C2)[C@@H]1O | 17 | 4 | 1 | 6 | 4
COCC(=O)Nc1cc(F)c2nc(N3CCOCC3)ccc2c1 | -31 | -2 | -6 | 63* | 89*
CNC(=O)c1c2n(c3ncccc13)CCN(S(=O)(=O)c1ccc(-c3ccccc3)cc1)C2 | -22 | -2 | 34* | 52* | 14
COc1ccc(CNc2ncnc3sccc23)cc1OC | -42 | -17 | -7 | -21 | -5
Cc1cc2c3c([nH]c2cc1S(=O)(=O)NCc1ccc2c(c1)OCO2)CCCC3=O | -39 | 31* | 0 | 0 | 0
Cc1noc(C)c1-c1ccc(S(=O)(=O)NC2CCC(C)CC2)cc1 (centres undefined) | 18 | 9 | 9 | 8 | 5
CCOC(=O)c1noc2ncnc(Nc3ccc(N4CCC(C)CC4)cc3)c12 | -2 | -3 | 1 | 2 | 50*
C[C@H](NC(=O)C1CCC(CNC(=O)Cn2c(=O)[nH]c3ccccc3c2=O)CC1)C(=O)O (some centres undefined) | -9 | -7 | 1 | -7 | -81
SMILES | USP30 block | USP28 inh | USP10 inh | USP17 block | USP8 block
CC(CC(=O)OCC(=O)Nc1ccc2[nH]c(=O)[nH]c2c1)c1ccccc1 (centres undefined) | 16 | 31* | -2 | 17 | -41
O=S(=O)(NCc1ccc2[nH]c3c(c2c1)CCCC3)c1ccccc1 | -404 | -101 | -8 | -21 | 34*
Cc1cccc(C(=O)N2CCCC(Cc3cncc(-c4cnc(C)n4C)n3)C2)n1 (centres undefined) | 5 | -9 | -1 | -3 | -5
CCn1c(COc2ccc(Cl)c3cccnc23)nnc1SC(F)F | 40* | 20 | 0 | 18 | 13
Cc1ccc(NC(=O)Nc2ccc(C)n(CC(=O)Nc3cccc(C)c3)c2=O)cc1 | 27 | 19 | 53* | 0 | 94*
O=C(COC(=O)c1ccc2ccccc2n1)Nc1cccc(Cl)c1Cl | -239 | -78 | -5 | -97 | -18
CC(C)c1cc(C2CCCN2S(=O)(=O)c2ccc3c(c2)OCCO3)no1 (centres undefined) | 10 | 26 | 0 | 10 | 10
COc1cccc(N2CCN(C(=O)CC(c3cccc(F)c3)n3cccc3)CC2)c1 (centres undefined) | -135 | -25 | 0 | 11 | 1
CC12CCC(=O)N1c1ccccc1C(=O)N2c1ccc(F)cc1 (centres undefined) | 32* | 12 | 5 | 11 | 2
COc1ccc(C2CC(=O)Nc3ccc4ccccc4c32)c(OC)c1OC (centres undefined) | 68* | 7 | 3 | 37* | 7
CN(Cc1ccccc1F)C(=O)CN1C(=O)NC(C)(c2ccccc2)C1=O (centres undefined) | 15 | 6 | 0 | 14 | 18
COc1ccc(Cc2nnc(Nc3ccc(F)cc3)[nH]c2=O)cc1OC | 35* | 10 | 1 | 4 | 18
CC(=O)Nc1cccc(NC(=O)CSc2ccc(-c3ccc4c(c3)OCO4)nn2)c1 | 33* | 3 | 19 | 30 | 33*
Cc1ccc(CNC(=O)Cc2nnc(-c3ccc4ncccc4c3)o2)cc1 | -115 | 11 | -5 | 31* | 29
CC(OC(=O)c1cccc(S(=O)(=O)N(C)c2ccccc2)c1)C(=O)Nc1cccc(S(=O)(=O)N2CCOCC2)c1 (centres undefined) | -13 | -6 | -4 | -9 | -14
COc1ccc(-c2c(C(=O)O)sc3c2NC(=O)CC3c2cccc(F)c2F)cc1 (centres undefined) | -7 | -16 | 2 | -5 | -5
CCC(CO)Nc1ncnc2c1cnn2-c1ccc(C)c(C)c1 (centres undefined) | 6 | 15 | 1 | 14 | 18
Cc1ccc(OCc2nc(CC(=O)Nc3cccc(F)c3)cs2)cc1 | -33 | -8 | 2 | -8 | -3
CCc1ccc(NC(=O)c2nnn(-c3cccc(C)c3)c2C)cc1 | -15 | 41* | 5 | 1 | -2
COc1ccc(-c2cc(C(=O)Nc3cccc(C#N)c3)nn2C2CCS(=O)(=O)C2)cc1 (centres undefined) | 19 | 18 | 13 | 39* | 23
O=C(Cc1nnc(NC(=O)Nc2ccc3c(c2)OCO3)s1)NCc1ccccc1 | 6 | 8 | 34* | 8 | 48*
COc1cc(N2C[C@@H](NC(=O)N(C)C)[C@H]3OCCC[C@H]32)ncn1 | 0 | -3 | -2 | -7 | -62
O=C1C(NS(=O)(=O)Cc2cc(F)cc(F)c2)CCN1c1ccccc1 (centres undefined) | -13 | 18 | 4 | 47* | 11
COc1ccc(N2C(=O)[C@@H]3Cc4c([nH]c5ccccc45)C(C)(C)N3C2=O)c(OC)c1 | -22 | -21 | 3 | 47* | -9
Cc1cc(=O)[nH]c2c1c(-c1ccccc1)nn2C | 13 | 5 | 0 | 3 | -1
CCN(CCCNC(=O)CCc1nnc2n(Cc3ccc(C)cc3)c(=O)c3ccccc3n12)c1cccc(C)c1 | 24 | 14 | -1 | 6 | 6
O=C(Nc1cc(=O)[nH]c2nc(Cc3ccccc3)nn12)c1ccco1 | -242 | -70 | -3 | -125 | 48*

Compound activity as filed in PubChem.
